This is one part of a sample in which hits are shown more often than they occur.
ALOX12 inh – inhibitors of human 12S-lipoxygenase ALOX12; P18054; purified 12hLO, xylenol orange hydroperoxide absorbance; Potency, µM (series often up to 108 µM), inactives show at the highest dose activity change, negative = inhibition, most hits filed as inhibitors; actives 1.1% (n = 580,000); note: potency is the fitted concentration of half-maximal effect
Target sequence (P18054 whole entry, looked up): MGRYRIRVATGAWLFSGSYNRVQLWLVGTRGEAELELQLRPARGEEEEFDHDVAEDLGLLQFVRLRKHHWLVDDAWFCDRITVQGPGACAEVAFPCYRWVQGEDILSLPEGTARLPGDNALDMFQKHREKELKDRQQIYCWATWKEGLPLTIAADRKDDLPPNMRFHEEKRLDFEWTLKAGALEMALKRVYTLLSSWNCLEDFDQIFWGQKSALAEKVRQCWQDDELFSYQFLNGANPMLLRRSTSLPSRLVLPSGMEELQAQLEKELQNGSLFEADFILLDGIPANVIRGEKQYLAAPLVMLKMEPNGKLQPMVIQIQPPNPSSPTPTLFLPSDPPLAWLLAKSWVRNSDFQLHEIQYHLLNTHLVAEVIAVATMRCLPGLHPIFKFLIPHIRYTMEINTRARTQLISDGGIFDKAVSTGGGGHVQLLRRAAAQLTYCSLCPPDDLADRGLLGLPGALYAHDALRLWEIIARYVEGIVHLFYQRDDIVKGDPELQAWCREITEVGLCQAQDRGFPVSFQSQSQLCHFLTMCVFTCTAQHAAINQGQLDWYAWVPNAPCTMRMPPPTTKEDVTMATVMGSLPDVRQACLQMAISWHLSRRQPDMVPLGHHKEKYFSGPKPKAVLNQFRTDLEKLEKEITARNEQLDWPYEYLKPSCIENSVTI
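Purified human 12hLO at 150 nM in 25 mM Hepes, 0.01% Triton X-100, pH 7.0, preincubated 15 min at room temperature with compound. Reaction started with 40 uM arachidonic acid, 30 min at room temperature. Hydroperoxide measured by Fe-xylenol orange, 573/405 nm absorbance ratio.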
HT1080-NT tox – kills 2HG-producing HT-1080-NT fibrosarcoma cells; Potency, µM (doses to about 46.1 µM), without a hit: at the highest dose activity, negative = less viability, hits mostly cytotoxic; actives 1.6% (n = 360,000); HT-1080-NT fibrosarcoma viability, CellTiter-Glo ATP luminescence, 48 h;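 note: NT is the 2HG producing partner of a matched IDH1 knockdown line; potency is the fitted concentration of half-maximal effect; 0% = DMSO-treated cells and -100% = media-only wells without cells; nearly all actives have a fitted effect of over 55% in size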
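Read-out is CellTiter-Glo luminescence after 10 minutes at room temperature, following 48 hours' compound treatment of HT-1080-NT cells (750 cells/well, RPMI, 5% FBS, 37 degrees C).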
IL1B secr inh – inflammasome signaling inhibition, IL-1 beta readout; THP-1 LPS/ATP IL-1B secretion, AlphaLISA, 16 h; hits give low values; activity change, % at 57.5 µM; actives 4.7% (n = 360,000); AID 743279; in the data active = activity change below about -50%; inconclusive = mostly about -30% to -49%
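Secreted IL-1B measured by AlphaLISA bead assay after 16 h compound exposure of THP-1 cells; compounds (final up to 57.5 uM) added 1 h before LPS (250 ng/mL) and ATP (1.25 mM) stimulation; lower signal means less secretion.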
TDP1 cell CPT – growth inhibition of DT40 Tdp1-/-;hTDP1 cells with camptothecin (screen for TDP1 inhibitors); chicken DT40 Tdp1-/-;hTDP1 cells + 20 nM CPT, ATP luminescence, 48 h; Potency, µM (titrated, usually from 46.2 µM), for inactives: top-dose activity change, negative = growth inhibition, actives largely listed as inhibitors; actives 12% (n = 420,000); note: potency is the fitted concentration of half-maximal effect; nearly all actives have a fitted effect of over 55% in size
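Chicken DT40 Tdp1-/- cells stably complemented with human TDP1 were seeded at 400 cells/well in medium containing 20 nM camptothecin, exposed to pin-transferred compounds, and grown at 37 °C for at least 48 hr. Viability was read as ATP luminescence.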
DT40 TDP1 no CPT – qHTS for Inhibitors of human tyrosyl-DNA phosphodiesterase 1 (TDP1): qHTS in cells in absence of CPT | DT40 Tdp1-/- hTDP1 cells, no CPT, ATP luminescence, 48 h | Potency, µM (highest dose often 46.2 µM), inactives show top-dose activity change, negative = growth inhibition, most hits filed as inhibitors | actives 15% (n = 420,000) | AID 686978, 2013; note: potency is the fitted concentration of half-maximal effect; nearly all actives have a fitted effect of over 55% in size
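Compound effects on proliferation are scored in DT40 Tdp1-/-;hTDP1 cells in the absence of CPT. ATP levels (CellTiter-Glo luminescence) are recorded after a ≥48 hr, 37 °C incubation.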
HT1080 IDH1KD tx – HT-1080 IDH1 knockdown cell toxicity (counter line); actives 2% (n = 360,000); HT-1080 IDH1 knockdown viability, ATP luminescence, 48 h; AID 686971; Potency, µM (highest dose often 46.1 µM), inactives show at the top dose activity, negative = toxicity, most hits filed as cytotoxic;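 note: potency is the fitted concentration of half-maximal effect; 0% = DMSO wells and -100% = cell-free medium wells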
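% activity derives from luminescence (CellTiter-Glo), normalised to DMSO and no-cell wells. HT-1080-IDH1KD cells, 750/well, had 48 h compound exposure at 37 °C.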
* hit, by the source's call; i = inactive; ? = inconclusive; nt = no result shown; [ ] = another dose, or the depositor's remark. Unless noted, calls come from the whole dose curve; as a rule, active = well fitted curve in the direction sought with a large enough effect; inconclusive = small, poorly fitted or top-dose-only effect, or another doubt; inactive = no such curve, though single readings can be large; an effect the other way counts as inactive or inconclusive. Unless noted, % is set by controls: 0 for no effect and ±100 for the full control effect.

SMILES	ALOX12 inh	HT1080-NT tox	IL1B secr inh	TDP1 cell CPT	DT40 TDP1 no CPT	HT1080 IDH1KD tx
Cc1ccccc1C(=O)N[C@@H](Cc1cccnc1)C(=O)N1CCC[C@H]1C(=O)NC1CCCC1	-15.3%	nt	nt	nt	nt	nt
Cc1ccc(N2C(=O)CC(Sc3ccccc3C(=O)O)C2=O)cc1C (configuration not stated)	11.4%	-0.2%	-0.4	4.11µM*	11.6µM*	0.0%
Cc1ccc(C)c(N(C(=O)Cn2nnc3ccccc32)C(C(=O)NC(C)(C)C)c2ccsc2)c1 (configuration not stated)	-18.2%	4.2%	30.3	23.1µM*	?	-13.1%[9.24 µM]
N#CCCn1c(C2CCCCC2)nc2ccccc21	7.1%	9.3%	-0.7	7.9%	-7.9%	7.7%
C/C(=N\NC(=O)c1ccc(CN(C)S(=O)(=O)c2ccc(C)cc2)cc1)c1ccc(OC(F)F)cc1	14.0%	-18.4%	31.5	?	1.46µM*	-29.4%
CC(=O)c1cccc(NC(=O)C(C)Oc2cccc(Cl)c2)c1 (configuration not stated)	-1.3%	nt	nt	nt	nt	nt
C=CCN1C(=O)/C(=C/c2cccs2)S/C1=N\S(=O)(=O)c1ccc(F)cc1	-15.5%	-0.3%	1.9	-28.8%	-25.0%	-3.7%
O=C(Nc1ccccc1)N1CCN(c2ccc(F)cc2)CC1	26.7%	25.1%	?	?	?	15.5%
Cc1cc(O)c(C(=O)/C=C/c2ccccc2Br)c(=O)o1	?	-11.6%	-76.8*	?	?	-12.4%
Cc1csc(N(C(=O)c2ccc(S(=O)(=O)N(C)C)cc2)c2ccccc2)n1	0.0%	1.9%	2.1	-21.7%	-25.6%	0.7%
Clc1cccc(Cl)c1COc1cccc(-n2cnnn2)c1	-3.5%	nt	nt	nt	nt	nt
COc1cccc(CNC(=O)C2CCN(Cc3cc4ccccc4n3Cc3ccccc3)CC2)c1OC	-11.3%	nt	nt	?	?	nt
CC(=O)Nc1ccc(NC(=O)c2oc3c(c2C)-c2nn(Cc4ccccc4Cl)cc2CC3)cc1	?	nt	nt	8.2µM*	18.4µM*	nt
O=C1c2ccccc2NC(c2cccc(Cl)c2)N1CCCN1CCOCC1 (configuration not stated)	-2.9%	nt	nt	nt	nt	nt
Cc1ccc(S(=O)(=O)Nc2ccc(C(=O)N3CCCC3)cc2)cc1	1.9%	4.4%	i	-17.6%	-20.8%	8.3%
CN(C)c1ccc(C(c2ccc(N(C)C)cc2)C(O)c2ccccc2)cc1 (configuration not stated)	?	11.4%	-55.3*	?	?	16.0%
COc1ccc(N(C(=O)c2snc(C(N)=O)c2N)C(C(=O)NCc2ccccc2)c2ccc(O)cc2)cc1OC (configuration not stated)	-0.9%	-2.8%	28.1	-1.7%	?	-3.4%
O=C(CC12CC3CC(CC(O)(C3)C1)C2)Nc1ccc2c(c1)Cc1ccccc1-2	-2.3%	nt	nt	nt	nt	nt
CN1CCN(C2=Cc3ccc(Cl)cc3Sc3ccc(F)cc32)CC1	-25.1%	?	-71.3*	23.1µM*	20.6µM*	?
O=C(CN1CCN(Cc2ccc(F)cc2Cl)S1(=O)=O)Nc1ccc(F)cc1	-20.3%	nt	nt	11.6µM*	14.6µM*	nt
COc1cc(/C=C/C(=O)NC(=O)c2ccccc2O)ccc1O	nt	-1.3%	-5.5	2.7%	-7.4%	3.8%
COc1ccc(-c2nc3ccc(C)cn3c2Cc2ccccc2)cc1OC	?	?	?	18.4µM*	23.1µM*	?
CNC(=O)CSCc1c(Cl)cccc1Cl	-11.9%	8.8%	10.5	-14.4%	-9.1%	6.0%
Oc1cccc(C(Nc2ccccn2)c2ccc3cccnc3c2O)c1Cl (configuration not stated)	?	nt	nt	0.651µM*	3.26µM*	nt
c1ccc2c(CSCCc3ccncc3)cccc2c1	55.7%	-12.1%	17.3	23.1µM*	20.6µM*	-15.8%
SMILES	ALOX12 inh	HT1080-NT tox	IL1B secr inh	TDP1 cell CPT	DT40 TDP1 no CPT	HT1080 IDH1KD tx
CCOC(=O)[C@@H]1[C@H]2COc3cc(OC)ccc3[C@@H]2N2C(=O)N(c3ccc(Br)cc3)C(=O)[C@@]12C	-1.7%	19.1%	-1.3	?	?	-0.4%
O=C(OC[C@H]1O[C@@H](OC(=O)c2cc(O)c(O)c(OC(=O)c3cc(O)c(O)c(O)c3)c2)[C@H](OC(=O)c2cc(O)c(O)c(OC(=O)c3cc(O)c(O)c(O)c3)c2)[C@@H](OC(=O)c2cc(O)c(O)c(OC(=O)c3cc(O)c(O)c(O)c3)c2)[C@@H]1OC(=O)c1cc(O)c(O)c(OC(=O)c2cc(O)c(O)c(O)c2)c1)c1cc(O)c(O)c(OC(=O)c2cc(O)c(O)c(O)c2)c1	nt	11.2µM*	nt	4.22µM*	4.61µM*	?
Cc1nsc(NC(=O)NC(C)c2ccc(Cl)cc2)n1 (configuration not stated)	2.9%	nt	nt	nt	nt	nt
O=C(NCCc1ccccc1)c1cc(Cl)ccn1	25.1%	nt	nt	nt	nt	nt
Cc1ccc(C)c(N2CCN(CCCNC(=O)c3nnc(Cc4ccc(F)cc4Cl)o3)CC2)c1	-17.8%	nt	nt	2.59µM*	4.61µM*	nt
CCOC(=O)c1cc(-c2ccc(C)cc2)n(CCC(=O)Nc2ccc(OC)c(OC)c2)c1C	-12.5%	nt	nt	?	18.4µM*	nt
COc1cc(OC)cc(-c2nnc(SCc3c(F)cccc3Cl)o2)c1	18.8%	-11.8%	-59.8*	?	23.1µM*	-2.9%
CCn1ccc2cc(S(=O)(=O)N3CCC(C(=O)N4CCC5(CC4)OCCO5)CC3)ccc21	5.4%	nt	nt	nt	nt	nt
O=C(CSc1nnc(SCc2ccc(Cl)cc2)s1)N/N=C/c1c[nH]c2ccccc12	-14.7%	?	1.3	?	?	18.4µM*
Cc1cc(C)cc(NC(=O)CCc2c(C)nn(-c3ccc(N4CCCCC4)nn3)c2C)c1	10.1%	-7.5%	-16.7	?	?	-1.1%
CCCc1ccc(-c2csc(NC(=O)Cn3cnc4c3c(=O)n(C)c(=O)n4C)n2)cc1	59.8%	nt	nt	nt	nt	nt
Nc1cc(N)cc(N)c1	nt	nt	nt	4.47µM*	4.47µM*	nt
CCOC(=O)[C@@H]1[C@H]2COc3ccc(Br)cc3[C@@H]2N2C(=O)N(c3ccc(Cl)cc3)C(=O)[C@@]12C	5.5%	-14.4%	-0.3	20.6µM*	16.4µM*	-13.0%
O=C(NCc1ccccc1)c1c(Cl)nc(Cl)c(Cl)c1Cl	0.0%	10.3µM*	-107.4*	?	18.4µM*	7.31µM*
O=C(CSc1nc(Cl)nc2nc[nH]c12)NCCc1ccccc1	7.4%	nt	nt	nt	nt	nt
CCOC(=O)[C@@H]1[C@H]2COc3ccc(Br)cc3[C@@H]2N2C(=O)N(c3cccc(F)c3)C(=O)[C@@]12C	-14.2%	-1.1%	10.0	25.9µM*	18.4µM*	-4.2%
CC(C)NC(=O)c1onc(CSc2ccc(F)c(F)c2)c1C(=O)O	31.6µM*	-14.3%	4.0	-14.1%	-22.2%	-6.3%
